Screen size: about 1,600 compounds; about 25 (2%) were called active. About 7% were inconclusive and are not listed. This is one part of a sample in which actives are shown more often than they occur. Calls come from the whole dose curve; as a rule, active = well fitted inhibition curve with a large enough effect; inconclusive = small, poorly fitted or top-dose-only effect, or effect the other way; inactive = no such curve, though single readings can be large or run the other way.
Target: Runt-related transcription factor 1 (Homo sapiens) + Core-binding factor subunit beta (Homo sapiens) (UniProt Q01196+Q13951)
Assay: qHTS Assay for Compounds Blocking the Interaction Between CBF-beta and RUNX1 for the Treatment of Acute Myeloid Leukemia: Hit Validation with Orthogonal Assay
Conditions: CBFbeta-RUNX1 binding orthogonal assay, biochemical; series mostly up to 41 µM; activity change, negative = inhibition: at the top concentration
Excerpt: NIH Chemical Genomics Center [NCGC]
NIH Molecular Libraries Probe Production centers Network [MLPCN]
Assay Submitter (PI): Paul Liu
Core Binding Factor (CBF) abnormalities are associated with 20-25% of all acute myeloid leukemias (AML), of which 5-10% are further sub classified as acute myelomonocytic leukemia with eosinophilia, also known as M4Eo in the FAB classification scheme. This subtype of leukemia is usually associated with chromosome 16 inversion (p13:q22). Chromosome 16 inversion results in formation of the fusion oncogene CBFB-MYH11, which encodes the fusion protein CBF-beta-SMMHC.
It has been hypothesized that the interference of CBF-beta and RUNX1 binding could have therapeutic implications for patients with CBF mediated leukemias. We developed a CBF-beta and RUNX1 binding assay in AlphaScreenTM format and optimized it for high throughput screening to search for inhibitors. The goal of this project is to screen MLPCN's compound collection (MLSMR) for identifying the inhibitors of the interaction between CBF-beta and RUNX1 proteins as research probes. If these probes work well in the animal models, the ultimate goal of this project is to development a new drug treatment for this disease.
This assay can not be used to assess how apparent inhibitors interfere with protein binding, and whether inhibitors specifically bind to either protein. Disruption of this protein-protein interaction, through any mechanism, is the intended target activity.
The present data set was run to confirm the activity of hits from the primary screen using an orthogonal assay technology for measuring protein-protein interaction disruption.
A TR-FRET (time resolved fluorescence resonance energy transfer) assay was performed using the same assay buffer, protein concentrations and incubation times as described previously in the AlphaScreen assay, except that terbium (Tb+) labeled anti-his-antibody and XL665 linked streptavidin were used to capture the binding signal. The Tb+ labeled anti-his-antibody captures His(6)-CBF and XL665 linked streptavidin binds to biotin-RUNX1. The binding of RUNX1 to CBFbrings Tb+ and XL665 to proximity resulting in a TR-FRET signal. Briefly, in a white 384-well plate, 10 µl/well of mixture of biotin-RUNX1 and His(6)-CBFwere incubated with 10 µl/well buffer (positive control) or 10 µl/well compounds (negative control) for 20 min followed by an addition of 10 µl/well of Tb+ labeled anti-his(6)-antibody and XL665 linked streptavidin. After 90 min of incubation in the dark, the assay plate was measured in the Envision plate reader using TR-FRET detection mode. For the 1536-well plate format, 3 µl/well mixture of biotin-RUNX1 and His(6)-CBF (30 nM per protein) was incubated with 23 nl/well compound (dissolved in 100% DMSO) or the equivalent DMSO concentration (positive control) for 30 min followed by the addition of 1 µl/well of 0.44 ng Tb+ labeled anti-his(6)-antibody and 5 nM streptavodin-XL665. After 90 min of incubation, the assay plate was measured in the Envision plate reader.
The TR-FRET assay for detecting interaction between HIV-I Tat and […] was similarly performed with the recombinant full-length HIV-I Tat CLADE B and HIV-I Tat Biotin conjugated proteins supplied by Diatheva (Fano, Italy). Briefly, the His-CBF and Biotin-RUNX1 complex at a working concentration of 83.3 nM per protein were pre-incubated in assay buffer for 10 minutes on ice. Then HIV-I Tat or unlabeled CBF were added to reach final concentrations (Supplementary Figure 4b) and incubated for 5 minutes. Finally anti-His antibody and streptavidin-XL665 at a final concentration of 2.2 ng and 5 nM, respectively, were added to the plate, which was incubated for 1 hr prior to reading on the PerkinElmer Envision plate reader.
Keywords: MLSMR, MLPCN, NIH Roadmap, qHTS, NCGC, Core binding factor, CBF, CBF-beta, Acute myeloid leukemia
% is set by controls: 0 for no effect and ±100 for the full control effect; potency is the fitted concentration of half-maximal effect.

Chain of Runt-related transcription factor 1 (Homo sapiens) + Core-binding factor subunit beta (Homo sapiens) (Q01196 whole entry, looked up): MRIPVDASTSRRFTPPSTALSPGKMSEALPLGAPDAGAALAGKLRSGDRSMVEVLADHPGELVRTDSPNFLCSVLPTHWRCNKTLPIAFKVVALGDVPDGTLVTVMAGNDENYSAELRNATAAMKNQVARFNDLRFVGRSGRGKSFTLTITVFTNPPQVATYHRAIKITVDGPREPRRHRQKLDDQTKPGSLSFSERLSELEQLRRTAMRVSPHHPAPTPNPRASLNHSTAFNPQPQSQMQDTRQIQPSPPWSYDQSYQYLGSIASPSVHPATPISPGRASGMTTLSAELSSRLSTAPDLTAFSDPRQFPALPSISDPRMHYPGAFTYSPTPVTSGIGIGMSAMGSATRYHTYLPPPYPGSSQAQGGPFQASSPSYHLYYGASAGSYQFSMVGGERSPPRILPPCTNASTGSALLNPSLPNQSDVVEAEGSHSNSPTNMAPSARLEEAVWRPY
Chain of Runt-related transcription factor 1 (Homo sapiens) + Core-binding factor subunit beta (Homo sapiens) (Q13951 whole entry, looked up): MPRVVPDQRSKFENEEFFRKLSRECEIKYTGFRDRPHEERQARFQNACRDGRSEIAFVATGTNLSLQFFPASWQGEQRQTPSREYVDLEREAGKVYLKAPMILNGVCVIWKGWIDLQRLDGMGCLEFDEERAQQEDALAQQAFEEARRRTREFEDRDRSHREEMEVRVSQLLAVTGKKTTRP

SMILES | activity change, negative = inhibition | Potency
CC(C)(C)c1ccc(C(=O)Nc2ccc(S(N)(=O)=O)cc2)cc1 | -14.1% (inactive) | –
COc1cccc2c1NC(C(=O)O)C1CC=CC21 (stereo not drawn) | – | 7.94 µM (active)
Cc1nn(Cc2ccccc2)c(C)c1/C=N/NC(=O)c1ccncc1 | 2.97% (inactive) | –
COc1cccc(/C=N/NC(=O)c2cnccn2)c1OC | 12.2% (inactive) | –
CC(=O)c1ccc(S(=O)(=O)N2Cc3ccccc3CC2C(=O)O)cc1 (stereo not drawn) | -4.12% (inactive) | –
Cn1nc2c3ccccc3n(Cc3ccc(F)cc3)c2nc1=S | 12% (inactive) | –
Cc1nc(C)c(-c2ccn(C(=O)NC(C)C)n2)s1 | -3.96% (inactive) | –
O=C1COc2cccnc2N1 | -2.97% (inactive) | –
CC(C)Cn1nc(NC(=O)c2cccs2)c2cc3ccccc3nc21 | 20.5% (inactive) | –
O=C(O)C1Nc2c(O)cc(Cl)c([N+](=O)[O-])c2C2C=CCC12 (stereo not drawn) | -29.8% (inactive) | –
Cc1ccc(NC(=S)Nc2ccccn2)cc1C | 17.3% (inactive) | –
Cc1cccc(NC(=S)N(CCN(C)C)C(C)c2ccccn2)c1 (stereo not drawn) | 3.34% [at 22.1 µM] (inactive) | –
COc1cc(OC)c(OC)cc1/C=N/NC(=O)CCc1c(C)n[nH]c1C | 18.8% (inactive) | –
Cn1ncc(Br)c1N1C(=O)CCC1=O | 1.93% (inactive) | –
CC(C)(C)c1ccc(C(=O)Cn2nc(C(=O)O)c3ccccc3c2=O)cc1 | 3.83% (inactive) | –
COc1ccc2[nH]c(C(=O)N3CCCN(Cc4ccc(F)cc4)CC3)cc2c1 | 13.2% (inactive) | –
C/C(=N\NC(=O)Cn1nc(C)cc1C)c1ccc([N+](=O)[O-])cc1 | 53.1% (inactive) | –
CCOc1ccc(/C(C)=N/NC(=O)Cn2nc([N+](=O)[O-])cc2C)cc1 | 2.61% (inactive) | –
CCOc1nsc(OCC)n1 | 8.39% (inactive) | –
CCc1cccc(NC(=O)CCCCCC2NC(=O)NC2C)c1 (stereo not drawn) | – | 0.0562 µM (active)
COc1ccc(C(=O)NC(=S)Nc2ccc(CN3CCOCC3)cc2)cc1 | -9.35% (inactive) | –
CC(=O)COc1nc2c(c(-c3ccco3)c1C#N)CCc1ccccc1-2 | 8.75% (inactive) | –
COc1ccc(C(=O)CN2CCN(c3cc(C)nc4ccccc34)CC2)cc1 | -6.56% (inactive) | –
CCOC(=O)COc1nc2c(c(-c3ccco3)c1C#N)CCc1ccccc1-2 | 0.967% (inactive) | –
COc1ccc(C2=NOC(CNC(=S)N3CCOCC3)C2)cc1 (stereo not drawn) | 8.59% (inactive) | –

SMILES | activity change, negative = inhibition | Potency
CCn1cc(C(c2ccccc2)C(C(C)=O)[N+](=O)[O-])c2ccccc21 (stereo not drawn) | 13.1% (inactive) | –
CCC12CCCN3CCc4c(n(c5ccccc45)C(O)(C(=O)OC)C1)C32 (stereo not drawn) | 36% (inactive) | –
COc1c(/C=N/NC(=O)c2ccncc2)c(CCN(C)C(C)=O)cc2c1OCO2 | -7.29% (inactive) | –
Cn1cccc1/C=C1\SC(=S)N(NC(=O)c2ccc(F)cc2)C1=O | 33.1% (inactive) | –
c1ccc(C2=Nn3c(Cn4nnc5ccccc54)nnc3SC2)cc1 | -10.8% (inactive) | –
CCNC(=S)Nc1ccc(NC(=O)c2ccccc2O)cc1 | 16.3% (inactive) | –
O=C(CCl)NC1(C(F)(F)F)C(=O)Nc2c1c(=O)[nH]c(=O)n2-c1ccccc1 (stereo not drawn) | -7.72% (inactive) | –
O=C(OCC1OC(OC(=O)c2cc(O)c(O)c(OC(=O)c3cc(O)c(O)c(O)c3)c2)[C@@H](OC(=O)c2cc(O)c(O)c(OC(=O)c3cc(O)c(O)c(O)c3)c2)C(OC(=O)c2cc(O)c(O)c(OC(=O)c3cc(O)c(O)c(O)c3)c2)C1OC(=O)c1cc(O)c(O)c(OC(=O)c2cc(O)c(O)c(O)c2)c1)c1cc(O)c(O)c(OC(=O)c2cc(O)c(O)c(O)c2)c1 (stereo partly drawn) | – | 10 µM (active)
S=c1[nH]nc(-c2cccs2)n1C1CCCCC1 | -14.4% (inactive) | –
Cc1nc([N+](=O)[O-])cn1C(C)C | -1.09% (inactive) | –
O=[N+]([O-])c1ccc(-c2cn3c(n2)CCC3)cc1 | 27.4% (inactive) | –
c1ccc(-c2n[nH]c(-c3ccccn3)n2)nc1 | -1.29% [at 82.4 µM] (inactive) | –
CN(C)C(=S)Nc1ccc(Cl)cc1 | -10.5% (inactive) | –
COc1cc(/C=N/n2nnnc2N)cc(OC)c1OC | 6.57% (inactive) | –
O=C(Oc1c(-c2ccccc2)c(=O)n2c3c(cccc13)CC2)c1ccccc1 | -10% (inactive) | –
O=C(O)/C=C/c1cn(-c2ccccc2)nc1-c1ccc(-c2ccc([N+](=O)[O-])cc2)o1 | 17.8% (inactive) | –
CN(C)c1nc(-c2ccccn2)nnc1-c1ccccc1 | – | 22.4 µM (active)
CN(C)c1cccc(N(C)C)c1CNC(=O)C(C)(C)C | 1.48% (inactive) | –
Cc1n[nH]c(C)c1CCC(=O)N/N=C/c1cccs1 | 15.4% (inactive) | –
CC(=O)c1sccc1NC(=O)c1ccccc1C(=O)O | 3.8% (inactive) | –
O=C1CC(N2CCN(S(=O)(=O)c3ccccc3)CC2)C(=O)N1c1ccccc1 (stereo not drawn) | 3.16% (inactive) | –
N/C(CC1CC1(Cl)Cl)=N\OC(=O)c1ccccc1 (stereo not drawn) | 1.08% (inactive) | –
Brc1ccc(C2=Nn3c(Cn4nnc5ccccc54)nnc3SC2)cc1 | -8.99% (inactive) | –
Cc1ccc(-n2ncc(-c3nn[nH]n3)c2N)cc1 | 4.84% (inactive) | –
c1ccc(N2CCOCCOCCOCCOCC2)cc1 | -0.0612% (inactive) | –

SMILES | activity change, negative = inhibition | Potency
O=[N+]([O-])c1cccnc1Oc1ccc(F)cc1 | 22.6% (inactive) | –
Cc1ccccc1NC(=S)Nc1ccccn1 | -11.9% (inactive) | –
C/C(=N\NC(=O)c1cc(-c2cccc([N+](=O)[O-])c2)n[nH]1)c1ccc(F)cc1 | 24.3% (inactive) | –
COc1cc(C(=O)NC(=S)Nc2ccc3c(c2)OCO3)cc(OC)c1OC | 2.92% (inactive) | –
O=C(O)c1cc(O)c2c(c1)[C@H]([C@H]1c3cc(C(=O)O)cc(O)c3C(=O)c3c(O[C@@H]4OC(CO)C(O)C(O)C4O)cccc31)c1cccc(O[C@@H]3OC(CO)C(O)C(O)C3O)c1C2=O (stereo partly drawn) | – | 2.51 µM (active)
Nc1nc(NCc2ccco2)nc(NCCO)c1[N+](=O)[O-] | 6.69% (inactive) | –
CC(C)(C)OC(=O)N1CCCN(C(=O)Nc2ccc(C(F)(F)F)cc2)CC1 | 9.91% (inactive) | –
O=S(=O)(c1ccc(F)cc1F)N1CCCN(c2ccc(C(F)(F)F)cn2)CC1 | 5.71% (inactive) | –
CC(=O)N1CCCC1(C(=O)O)c1ccccc1 (stereo not drawn) | 3.9% (inactive) | –
C/C(Cc1ccccc1)=N\NC(=O)CNC(=O)c1ccc(Cl)cc1Cl | -5.63% (inactive) | –
O=C1NCCc2c1[nH]c1ccccc21 | -12% (inactive) | –
CC(=O)Nc1cccc(OCCCNC(=O)c2cccc3ccccc23)c1 | 6.23% (inactive) | –
CCc1nc2ccccc2nc1N1CCN(S(=O)(=O)c2ccc(Cl)cc2)CC1 | 0.844% (inactive) | –
O=C(O)CSCC(=O)N1CCCN(c2nc3ccc(Cl)cc3s2)CC1 | -5.09% (inactive) | –
Cc1c2c(c(O)c3c(O)cccc13)C(=O)O[C@H]2C1C(N(C)C)C(O)=C(C(N)=O)C(=O)[C@H]1O (stereo partly drawn) | – | 2.24 µM (active)
Nc1ccc(Oc2ccccc2F)nc1 | 4.8% (inactive) | –
CC1CC(C)(C)NC(=S)O1 (stereo not drawn) | -6.64% (inactive) | –
Cc1ccc(OCC(=O)N(Cc2ccc(N(C)C)cc2)C2CCS(=O)(=O)C2)cc1C (stereo not drawn) | 10.2% (inactive) | –
Cc1nc([N+](=O)[O-])cn1CC(O)c1ccccc1 (stereo not drawn) | 20.8% (inactive) | –
O=C(/C=C/c1cn(CC(O)CN2CCOCC2)c2ccccc12)c1cccs1 (stereo not drawn) | 4.2% (inactive) | –
N[C@H](Cc1ccc(O)c(O)c1)C(=O)O | – | 7.08 µM (active)
COc1ccc(C(=O)Nc2cccnc2Sc2ccc(Cl)cc2)cc1 | -4.01% (inactive) | –
Cc1ccc(Cl)cc1NC(=S)NN | -11.4% (inactive) | –

From PubChem BioAssay AID504375 (National Center for Advancing Translational Sciences (NCATS), 2011)
